In the supplement of paper PMC6411743:
± gives the standard deviation of the averaged measurements. About 5,400 targets were measured; listed, in parts, are those with the largest changes and a random draw of the rest.

Target: T1, UniProt Q8TD55|Q8TD55-2
T1 sequence (whole entry): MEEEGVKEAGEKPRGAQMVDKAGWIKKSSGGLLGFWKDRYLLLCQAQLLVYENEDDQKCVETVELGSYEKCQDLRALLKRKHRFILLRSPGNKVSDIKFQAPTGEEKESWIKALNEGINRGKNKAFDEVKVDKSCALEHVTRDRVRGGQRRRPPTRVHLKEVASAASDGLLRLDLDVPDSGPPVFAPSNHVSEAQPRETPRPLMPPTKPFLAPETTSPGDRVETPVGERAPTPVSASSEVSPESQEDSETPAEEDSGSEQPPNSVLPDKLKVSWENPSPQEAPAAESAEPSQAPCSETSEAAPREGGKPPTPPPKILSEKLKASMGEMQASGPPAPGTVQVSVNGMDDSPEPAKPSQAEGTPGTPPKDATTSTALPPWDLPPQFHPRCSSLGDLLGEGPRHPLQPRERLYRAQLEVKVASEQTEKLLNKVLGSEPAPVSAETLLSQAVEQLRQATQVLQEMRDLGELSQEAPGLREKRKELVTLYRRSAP
Experiment: NP40-soluble protein abundance relative to vehicle (solubility fold change) (ratio); higher = more soluble protein in presence of GTP
Experimental: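 Solubility proteome profiling in Jurkat crude lysate. Lysate was treated with Mg-GTP (0.1-10 mM) for 10 min at room temperature and 3 min at 37 °C, then solubilised with 0.8% NP40 and benzonase, followed by ultracentrifugation. Proteins were quantified by TMT10 LC-MS/MS; the value is the NP40-soluble abundance relative to the NP40-processed vehicle, from 3 independent experiments.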

SMILES: Nc1nc2c(ncn2[C@@H]2O[C@H](COP(=O)(O)OP(=O)(O)OP(=O)(O)O)[C@@H](O)[C@H]2O)c(=O)[nH]1 [guanosine triphosphate]
- NP40-soluble protein abundance (concentration: 0.1mM): 1.07 ± 0.12
- NP40-soluble protein abundance (concentration: 0.5mM): 0.933 ± 0.0094
- NP40-soluble protein abundance (concentration: 1mM): 1.12 ± 0.072
- NP40-soluble protein abundance (concentration: 2mM): 0.933 ± 0.018
- NP40-soluble protein abundance (concentration: 4mM): 0.96 ± 0.072
- NP40-soluble protein abundance (concentration: 6mM): 0.918 ± 0.046
- NP40-soluble protein abundance (concentration: 8mM): 0.943 ± 0.13
- NP40-soluble protein abundance (concentration: 10mM): 1.03 ± 0.097
